In the library only some 1.3% were active in any assay of this set; here they are far more common.
AGP1 TOR yeast: yeast TOR pathway AGP1-GFP modulation; S. cerevisiae AGP1-GFP multiplex flow cytometry, 3 h; GFP as percent of DMSO wells; GFP response vs DMSO, % at 10 µM; 320,000 tested, 0.02% active; AID 2066;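 active means GFP response relative to DMSO above a set limit, near screen average plus 3 SD, cut at about 150% in these data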;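 further: median GFP channel fluorescence of the gated AGP1 strain per well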
LAP4-GFP MLPCN: modulators of TOR pathway LAP4-GFP in S. cerevisiae; S. cerevisiae LAP4-GFP multiplex, flow cytometry GFP, 3 h; median GFP as percent of DMSO wells; GFP response vs DMSO, % at 10 µM; 320,000 tested, 0.34% active; AID 2023;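 active means GFP response vs DMSO above a set limit, about the screen mean plus 3 SD, cut at about 150% in these data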
RPL19A TOR yeast: yeast TOR pathway RPL19A-GFP modulation; S. cerevisiae RPL19A-GFP strain, flow cytometry, 3 h; hits give low values; percent response vs DMSO, % at 10 µM; 330,000 tested, 0.3% active; AID 2025;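 active means percent response vs DMSO below 50%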;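 further: median channel GFP fluorescence of the barcoded RPL19A-GFP strain; ratio of sample median GFP to plate DMSO average so 100% = DMSO; lower means less RPL19A-GFP as with rapamycin TOR inhibition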
CIT2-GFP yeast: alters CIT2-GFP fluorescence in TOR pathway yeast screen; S. cerevisiae CIT2-GFP strain, flow cytometry, 3 h; 100 means same as DMSO wells; GFP response vs DMSO, % at 10 µM; 320,000 tested, 0.065% active; AID 2029;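 active means GFP response relative to DMSO above a set limit, near the screen mean plus 3 SD, cut at about 150% in these data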;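 further: ratio of well median GFP fluorescence to mean of DMSO wells on the plate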
MEP2 TOR yeast: yeast TOR pathway MEP2-GFP modulation. S. cerevisiae MEP2-GFP strain, flow cytometry GFP, 3 h; 100% = DMSO control level. GFP response vs DMSO, % at 10 µM. 330,000 tested, 0.51% active. AID 2016;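 active means GFP response versus DMSO above a set limit, roughly screen mean plus 3 SD, cut at about 180% in these data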;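 further: median GFP fluorescence of the barcode-gated MEP2-GFP cells per well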
Efflux pump mplx: blocks antifungal efflux pumps in multiplex yeast assay. S. cerevisiae Candida pump triplex, Nile Red efflux. inhibition, % at 10 µM. 330,000 tested, 0.44% active. AID 485275;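 active means plate passing quality check with inhibition over a set limit, or well fluorescence over plate mean plus 4 SD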;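 further: Nile Red retained in pooled yeast measured as flow cytometry median fluorescence; 0% = buffer negative control and 100% = Enniatin B positive control; higher means more Nile Red kept so more efflux inhibition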
Yeast cmpd fluor: flagged as fluorescent in efflux inhibitor counter-screen; fluorescence ratio to DMSO, % at 10 µM; shares compounds with Efflux pump mplx; S. cerevisiae AD/pABC3, compound fluorescence, flow cytometry; 1,700 tested, 4% active;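 active means fluorescence ratio to DMSO above its plate's cutoff, the plate mean ratio plus 5 SD, cut at about 210% in these data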;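 further: unstained yeast with no Nile Red so the signal is compound autofluorescence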
Mdr1 pump inh: Candida Mdr1 efflux pump inhibition; inhibition, % at 10 µM; shares compounds with Efflux pump mplx; S. cerevisiae AD/CaMDR1, Nile Red efflux, flow cytometry; 1,700 tested, 1% active; in the data active means inhibition above about 26%;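 further: 0% = DMSO vehicle and 100% = reference inhibitor; higher means more Nile Red retained so more efflux inhibition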
Cdr2 pump inh: inhibitors of Candida albicans Cdr2 efflux pump. shares compounds with Efflux pump mplx. S. cerevisiae AD/CaCDR2, Nile Red retention, flow cytometry. Nile Red retention ratio vs DMSO, % at 10 µM. 1,700 tested, 4% active; in the data active means Nile Red retention ratio vs DMSO above about 190%;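 further: higher ratio means more blocking of Cdr2 efflux of the dye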
CaCdr1 efflux inh: inhibitors of Candida albicans Cdr1 efflux pump; shares compounds with Efflux pump mplx; S. cerevisiae AD/CaCDR1, Nile Red efflux, flow cytometry; inhibition, % at 10 µM; 1,700 tested, 1% active;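 active means inhibition above the screen-wide mean plus twice its standard deviation, cut at about 32% in these data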
* = called active by the depositor; nt = no result shown; + = active, no number.

SMILES	AGP1 TOR yeast	LAP4-GFP MLPCN	RPL19A TOR yeast	CIT2-GFP yeast	MEP2 TOR yeast	Efflux pump mplx	Yeast cmpd fluor	Mdr1 pump inh	Cdr2 pump inh	CaCdr1 efflux inh
Cc1ccc(NC(=O)COC(=O)c2ccc[n+]([O-])c2)c(Br)c1	105.0	103.4	97.6	104.4	107.4	0.1	nt	nt	nt	nt
CCc1ccc(C(C(=O)NCc2ccccc2)N(C(=O)c2csnn2)C2CC2)cc1 (stereo not given)	101.7	100.8	100.9	102.7	105.5	0.1	nt	nt	nt	nt
O=C(NC1CCSc2ccccc21)c1c(F)cccc1Cl (stereo not given)	97.0	96.5	102.0	90.6	99.7	0.3	nt	nt	nt	nt
Cc1cc(C)c(S(=O)(=O)Nc2ccc(O)c(Sc3ncn[nH]3)c2)c(C)c1	94.0	89.4	101.9	96.0	103.2	11.1*	103.0	-0.2	91.4	-0.1
COc1ccc2c(-c3ccc(OCCN4CCCCC4)cc3)c(-c3ccccc3OC)sc2c1	nt	nt	nt	nt	nt	0.8	100.2	-0.2	99.3	-0.5
COc1ccccc1-c1sc2ccccc2c1-c1ccc(OCCN2CCCCC2)cc1	nt	nt	nt	nt	nt	40.2*	112.7	-0.2	95.6	0.1
Cc1cc(C(=O)COC(=O)c2ccc[nH]c2=O)c(C)n1-c1ccc(F)cc1	61.7	129.2	85.3	78.8	93.5	27.8*	115.3	0.1	112.3	0.0
O=C1/C(=C/c2ccccn2)SC(=S)N1Nc1ncc(C(F)(F)F)cc1Cl	nt	nt	nt	nt	nt	nt	100.0	-0.1	92.0	-0.1
Cc1cc(C(=O)N/N=C/c2cccc([N+](=O)[O-])c2)c2ccccc2n1	92.6	87.8	103.0	97.0	97.9	8.3*	845.4*	60.3*	113.8	1.9
O=c1[nH]c(C2CCN(S(=O)(=O)c3ccc4c(c3)OCCO4)CC2)nc2c1nnn2Cc1ccc(F)cc1	100.5	104.8	103.4	97.8	107.6	1.8	94.4	-0.2	102.2	0.0
C[C@H]1CN([C@@H](C)CO)C(=O)c2cc(NC(=O)Nc3cccc4ccccc34)ccc2O[C@@H]1CN(C)Cc1ccc(-c2ccccc2)cc1	104.6	98.9	100.8	97.4	100.5	1.8*	97.0	-0.1	188.1*	-0.2
CSc1cccc(NS(=O)(=O)c2cn(C)cn2)c1	101.6	94.4	103.8	98.1	102.7	1.3*	98.6	-0.3	80.3	0.0
COc1ccc(S(=O)(=O)Nc2ccc(O)c(Sc3ncn[nH]3)c2)cc1	108.2	102.7	100.7	103.5	102.3	-0.1	81.2	-0.2	95.4	-0.3
CC(=O)c1c(N2CCN(Cc3ccccc3)CC2)nc(=S)n(Cc2ccccc2)c1C	108.0	87.5	108.7	110.1	77.7	0.1	nt	nt	nt	nt
Cn1cc(C(c2ccccn2)c2cn(C)c3ccccc23)c2ccccc21	96.2	95.4	96.5	83.4	102.2	57.3*	88.0	86.4*	102.9	31.7*
Cc1ccc(CCNC(=O)CCCn2nc(C)c3c(C)n(-c4ccc(C)cc4)nc3c2=O)cc1	107.3	98.5	106.3	105.9	111.9	-0.5	223.7	0.5	103.9	0.4
O=C(NC1CCN(Cc2ccccc2)CC1)c1cn(-c2ccccc2)nc1-c1cccnc1	109.1	110.9	101.9	96.3	102.1	0.0	nt	nt	nt	nt
O=c1c(-c2ccccc2)c[nH]n1-c1cccc([N+](=O)[O-])c1	109.3	107.5	106.7	106.3	112.8	1.0*	98.6	0.0	103.6	0.1
COc1ccccc1NC(=O)CC1S/C(=N/N=C2\CCCc3ccccc32)NC1=O (stereo not given)	90.2	98.7	92.5	85.7	92.6	0.4	nt	nt	nt	nt
CCn1c(/C=C/c2ccc(O)c(O)c2)nc2ccccc2c1=O	98.8	129.6	101.9	131.8	167.8	1.0*	143.9	1.6	105.1	2.1
COc1ccc(/C(C#N)=C/c2ccccn2)cc1	93.7	97.4	105.1	93.7	109.7	1.4*	104.6	0.4	112.2	0.1
CCCOC(=O)c1cccc(NC(=O)COc2ccc([N+](=O)[O-])cc2)c1	96.1	98.5	105.0	91.8	101.9	2.1*	102.2	-0.2	104.2	0.1
O=C(CSc1nnc(Cc2cccs2)n1Cc1ccco1)Nc1ccc(Cl)cc1Cl	92.5	100.8	93.7	83.0	95.5	0.2	101.1	0.1	100.1	-0.1
Cc1cccc(NC(=O)CSc2nc3ccccc3c(=O)n2C)c1	97.2	98.3	99.1	91.8	105.6	0.0	nt	nt	nt	nt
COc1ccc(C(C)=O)cc1CSc1nc2cc(C(=O)O)ccc2c(=O)n1Cc1ccccc1	93.4	85.1	98.0	97.0	102.9	5.8*	97.8	-0.2	108.3	0.2
SMILES	AGP1 TOR yeast	LAP4-GFP MLPCN	RPL19A TOR yeast	CIT2-GFP yeast	MEP2 TOR yeast	Efflux pump mplx	Yeast cmpd fluor	Mdr1 pump inh	Cdr2 pump inh	CaCdr1 efflux inh
CC(C)CCN1C(=O)c2cccc3c(N)ccc(c23)C1=O	88.9	102.9	93.9	84.0	92.5	0.5*	334.8*	0.1	110.1	0.1
Fc1ccc(-c2csc3[n+]2CCS3)cc1	105.0	108.1	106.1	108.2	109.3	3.0*	90.5	-0.3	88.8	-0.3
COc1ccc(N2C(=O)CC(N3CCN(c4ccc(C(=O)c5cccnc5)cc4)CC3)C2=O)cc1 (stereo not given)	107.2	105.1	100.4	99.8	104.6	9.8*	96.2	0.0	96.3	0.0
O=c1ccc(S(=O)(=O)N2CCCC2)cn1Cc1ccc(Cl)cc1Cl	99.9	107.5	101.9	93.0	98.7	-0.4	nt	nt	nt	nt
COc1cc(C)nc(NCc2ccccc2)n1	104.3	88.8	97.3	nt	96.5	0.1	nt	nt	nt	nt
COc1ccc2sc(-c3ccccc3OC)c(-c3ccc(OCCN(C)C)cc3)c2c1	nt	nt	nt	nt	nt	196.1*	124.4	1.9	+	1.3
Clc1ccc(OC2CCN(Cc3nc(CC4CC4)no3)CC2)cc1	102.7	105.3	103.7	100.5	111.1	-0.4	nt	nt	nt	nt
O=S(=O)(c1ccc(-c2ccon2)s1)N1CCN(c2ccncc2)CC1	106.7	106.1	95.1	105.1	96.3	-0.2	nt	nt	nt	nt
Cc1cc(C)nc(NS(=O)(=O)c2ccc(NC(=O)CSc3ncn[nH]3)cc2)n1	104.3	106.1	103.5	104.3	113.2	-0.2	nt	nt	nt	nt
